Experimental data taken from PubChem BioAssay AID1159580 (chemical genetic matrix, 2015).
“And” between values parts separate entries of the source, which are not always exact repeats. Equal values may be shown once. The campaign covered roughly 5,500 compounds. About 2,000 (36%) were called active. Inconclusive results (about 18%) are left out. Rule as the data show it: active = normalized growth mostly below about 0.91 (no sharp cut-off); inconclusive = no clear call, values can overlap the other calls; inactive = mostly above about 0.92. The list shows a part of the results.

Assay: chemical genetic growth profiling, strain panel (AID 1159580);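 also: tested at 20 µM; growth read once vehicle control cultures reached saturation at 30 °C; 1 = growth at the plate median or of vehicle wells; lower values mean less growth of the strain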
Settings: S. cerevisiae deletion strains, growth OD

Measured: normalized growth

Cc1cccc(C)c1NC(=O)C1CCCCN1C (configuration not stated)
inactive: locus YAL013W, strain DEP1, hits give low values 1.02 | locus YAL021C, strain ccr4, hits give low values 1.02 | locus YAL026C, strain drs2, hits give low values 0.993 | locus YAL030W, strain snc1, hits give low values 0.985 | locus YBL061C, strain skt5, hits give low values 0.979 | locus YBR009C, strain hhf1, hits give low values 0.989 | locus YBR021W, strain FUR4, hits give low values 1 | locus YBR023C, strain chs3, hits give low values 0.991 | locus YBR171W, strain sec66, hits give low values 0.977 | locus YBR229C, strain ROT2, hits give low values 1.01 | locus YBR231C, strain swc5, hits give low values 0.993 | locus YBR279W, strain paf1, hits give low values 0.991 | locus YCL011C, strain gbp2, hits give low values 0.988 | locus YCL016C, strain dcc1, hits give low values 0.995 | locus YCL029C, strain bik1, hits give low values 1.02 | locus YCL061C, strain MRC1, hits give low values 0.975 | locus YCL069W, strain vba3, hits give low values 0.983 | locus YCR088W, strain abp1, hits give low values 0.992 | locus YDL005C, strain med2, hits give low values 0.982 | locus YDL035C, strain GPR1, hits give low values 1.01 | locus YDL040C, strain nat1, hits give low values 0.986 | locus YDL074C, strain BRE1, hits give low values 1 | locus YDL101C, strain DUN1, hits give low values 1.01 | locus YDL134C, strain PPH21, hits give low values 0.99 | locus YDL185W, strain tfp1, hits give low values 1.01 | locus YDL192W, strain arf1, hits give low values 1.01 | locus YDR001C, strain nth1, hits give low values 0.985 | locus YDR069C, strain doa4, hits give low values 1 | locus YDR101C, strain arx1, hits give low values 1 | locus YDR137W, strain rgp1, hits give low values 0.984 | locus YDR150W, strain NUM1, hits give low values 1 | locus YDR159W, strain sac3, hits give low values 0.983 | locus YDR162C, strain NBP2, hits give low values 0.994 | locus YDR195W, strain ref2 0.986 | locus YDR297W, strain sur2, hits give low values 0.992 | locus YDR318W, strain mcm21, hits give low values 1.01 | locus YDR334W, strain swr1, hits give low values 0.982 | locus YDR335W, strain msn5, hits give low values 0.989 | locus YDR388W, hits give low values 1.01 | locus YDR392W, strain spt3, hits give low values 0.996 | locus YDR502C, strain sam2, hits give low values 1.01 | locus YEL003W, strain gim4, hits give low values 0.986 | locus YEL037C, strain rad23, hits give low values 0.996 | locus YEL061C, strain CIN8 (second series), hits give low values 0.992 | locus YEL061C, strain CIN8, hits give low values 1 | locus YER015W, strain faa2, hits give low values 0.988 | locus YER016W, strain bim1, hits give low values 0.983 | locus YER110C, hits give low values 1.02 | locus YER111C, strain swi4, hits give low values 0.994 | locus YER155C, strain BEM2 (second series), hits give low values 0.982 | locus YER155C, strain BEM2, hits give low values 0.99 | locus YER167W, strain BCK2, hits give low values 1 | locus YFR010W, strain ubp6, hits give low values 0.984 | locus YGL078C, strain dbp3, hits give low values 1.01 | locus YGL086W, strain mad1, hits give low values 1 | locus YGL167C, strain pmr1, hits give low values 0.995 | locus YGL173C, strain kem1, hits give low values 0.988 | locus YGL227W, strain vid30, hits give low values 0.98 | locus YGL240W, strain doc1, hits give low values 0.981 | locus YGL248W, strain PDE1, hits give low values 1 | locus YGL253W, strain hxk2, hits give low values 0.982 | locus YGR078C, strain PAC10, hits give low values 0.996 | locus YGR135W, strain pre9, hits give low values 1 | locus YGR229C, strain SMI1, hits give low values 1 | locus YGR252W, strain gcn5, hits give low values 0.963 | locus YHR013C, strain ard1, hits give low values 0.96 | locus YHR027C, strain rpn1, hits give low values 0.986 | locus YHR030C, strain SLT2, hits give low values 1 and 1.01 | locus YHR079C, strain IRE1 (second series), hits give low values 1.01 | locus YHR079C, strain IRE1, hits give low values 1.03 | locus YHR094C, strain hxt1, hits give low values 1.01 | locus YHR129C, strain ARP1, hits give low values 1.01 | locus YHR142W, strain chs7, hits give low values 0.987 | locus YHR200W, strain rpn10, hits give low values 1 | locus YIL066C, strain RNR3, hits give low values 0.999 | locus YIL073C, strain SPO22, hits give low values 1.01 | locus YIL125W, strain kgd1, hits give low values 1.01 | locus YIR030C, strain dcg1, hits give low values 1.01 | locus YJL092W, strain hpr5, hits give low values 0.986 | locus YJL095W, strain BCK1 (second series), hits give low values 0.989 | locus YJL095W, strain BCK1, hits give low values 1.02 and 0.998 | locus YJL115W, strain asf1, hits give low values 0.996 | locus YJL129C, strain trk1, hits give low values 1.01 | locus YJL134W, strain LCB3, hits give low values 1.01 | locus YJL154C, strain vps35, hits give low values 0.994 | locus YJL164C, strain tpk1, hits give low values 0.987 | locus YJL166W, strain qcr8, hits give low values 0.993 | locus YJL168C, strain set2, hits give low values 1.01 | locus YJL187C, strain SWE1 (second series), hits give low values 1.01 | locus YJL187C, strain SWE1, hits give low values 0.985 | locus YJR043C, strain POL32, hits give low values 1.02 | locus YJR066W, strain TOR1, hits give low values 0.986
